The campaign covered roughly 1,300 compounds. About 460 (35%) were called active. About 39% were inconclusive and are not listed. This is one part of the list. Unmarked numbers belong to inactive results. The call rests on the fitted dose curve; in most records, active means well fitted inhibition curve with a large enough effect; inconclusive means small, poorly fitted or top-dose-only effect; inactive means flat fitted curve, though single readings scatter.

Chain of Protein phosphatase EYA2 (Homo sapiens) (O00167 whole entry, looked up): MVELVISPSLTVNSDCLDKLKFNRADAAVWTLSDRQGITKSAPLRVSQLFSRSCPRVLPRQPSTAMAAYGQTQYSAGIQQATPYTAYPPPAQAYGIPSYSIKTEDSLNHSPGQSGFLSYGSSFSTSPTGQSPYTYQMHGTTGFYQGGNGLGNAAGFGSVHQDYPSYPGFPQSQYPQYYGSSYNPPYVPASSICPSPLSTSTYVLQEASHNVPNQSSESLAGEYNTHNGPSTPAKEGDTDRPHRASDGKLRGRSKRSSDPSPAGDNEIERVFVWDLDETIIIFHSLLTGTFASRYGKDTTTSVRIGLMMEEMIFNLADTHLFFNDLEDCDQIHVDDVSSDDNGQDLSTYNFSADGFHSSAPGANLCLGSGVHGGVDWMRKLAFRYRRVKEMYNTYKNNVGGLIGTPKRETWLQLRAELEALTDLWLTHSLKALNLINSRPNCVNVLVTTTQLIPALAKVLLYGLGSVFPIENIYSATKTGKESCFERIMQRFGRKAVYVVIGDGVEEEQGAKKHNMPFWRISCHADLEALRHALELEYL

This assay addresses Protein phosphatase EYA2 (Homo sapiens) (UniProt O00167). Description: qHTS for Inhibitors of the Phosphatase Activity of Eya2: Confirmatory Assay for Cherry-picked Compounds. Further: nearly all actives have a fitted effect of over 65% in size.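 On activity change, negative = inhibition: 0% = DMSO wells and -100% = EGTA control giving full inhibition.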 Conditions: purified EYA2 phosphatase activity, qHTS confirmation; series mostly up to 46.1 µM; activity change, negative = inhibition: at the top concentration. The text has this: The Eya protein family is an essential co-activator of the Six1 transcription factor. Six1 is a developmental gene that is abnormally re-expressed in a large percentage of breast cancers. This over-expression plays a causal role in the initiation and metastatic development of breast cancers. The Eya family of protein is also found to contain a unique HAD phosphatase domain with protein tyrosine phosphatase activity which can potentially play a role in Six1-mediated breast tumorigenesis. Recently, Eya2 is found to dephosphorylate the histone variant H2AX and direct cells towards DNA repair instead of apoptosis in the event of DNA damage.
A 1536 well format, fluorescence based qHTS assay was developed and used to target the phosphatase activity of Eya2 (AID 488837). Inhibitors found against Eya2 could serve as potential therapeutic tools to inhibit Six1-mediated breast tumorigenesis and to increase the efficiency of radiation and certain chemo therapy. This assay assessed the activity of the primary screen cherry-picked compounds against Eya2. Inhibition is the desired outcome for this assay.
NIH Chemical Genomics Center [NCGC]
NIH Molecular Libraries Probe Centers Network [MLPCN]
Assay Submitter (PI): Rui Zhao, University of Colorado Denver
Eya2 enzyme and 3-O-methyl-fluorescein phosphate (OMFP) substrate working solutions were reconstituted in the buffer reagent consist of 50 mM HEPES pH 7.5, 50 mM NaCl, […], 0.05% BSA and 1 mM DTT. One and a half microliter of 0.2 uM Eya2 working solution was dispensed in a 1536 well Greiner plate (black, medium bind). Twenty-three nanoliter of test compounds and control compound EGTA was transferred to the assay plate using the Kalypsys robotic system equipped with a 1536 pin head. The plate was incubated at room temperature for 10 minutes. One and a half microliter of the 50 uM the OMFP substrate was then dispensed to the assay plate and incubated at room temperature for additional 10 min. The fluorescence signal was read using the PerkinElmer ViewLux plate reader using a 485 nm excitation and 525 nm emission filters. The data was normalized to the positive control for maximum inhibition and DMSO treated wells as negative control.
On the technique in general: Quantitative high-throughput screening tests each substance at several concentrations.
As to `Cc1ccc(NC(=O)c2cc(=O)c3ccccc3o2)cc1S(=O)(=O)N1CCCCC1`, the Potency was 12 µM (active).

Consider `O=C(CSc1ccc(-c2ccccn2)nn1)N1CCCC1`, for which the Potency is 12 µM (active). Same read-out and setting: the same measure for `CCN(CC)c1ccc(/C=C2\CCC(/C=C(\C#N)C(=O)Nc3ccccc3F)=C2N2CCOCC2)cc1`: 3.01 µM (active); for `CC(=O)Oc1cccc2c1C(=O)c1c(OC(C)=O)cc(C(=O)O)cc1C2=O`: 16.9 µM (active); for `CN(C)CCNc1ccc2ncn3c4ccc(O)cc4c(=O)c1c23`: 3.38 µM (active).

`O=C(CSc1ccc2c(c1)OCCO2)Nc1ccc2c(c1)OCO2`: the “activity change, negative = inhibition” value was -15.6%. For `Oc1c(C(Nc2nc3ccccc3s2)c2ccco2)ccc2cccnc12` (configuration not stated), the Potency is 9.53 µM (active). `CCOc1ccc(/C=C2\SC(=S)N(CCC(=O)Nc3ccc(C(=O)O)cc3)C2=O)cc1`: the Potency was 19 µM (active). Consider `O=S(=O)(Nc1cccc(-c2cn3cccnc3n2)c1)c1ccccc1`, for which the Potency is 4.78 µM (active). Consider `O=c1[nH]c(/C=C\c2ccc(O)cc2)nc(O)c1[N+](=O)[O-]`, for which the “activity change, negative = inhibition” value was -17%. As for `Cc1nnc2sc(SCC(=O)Nc3ccc(Br)cc3)nn2c1=O`, the Potency was 4.78 µM (active). In the case of `O=c1cc2c(=O)oc3cc(O)c(O)oc3c2c(O)c1O`, the Potency is 1.2 µM (active). Same read-out and setting: to `COC(=O)c1ccc(OC(=O)c2cccs2)cc1` belongs 10.7 µM (active). Consider `O=C(O)c1c2c(nc3ccc(S(=O)(=O)N4CCC(C(=O)NC5CCCC5)CC4)cc13)CCCCC2`, for which the “activity change, negative = inhibition” value is -12.6%.

Take `COc1ccccc1-c1noc2c1C(=O)N(Cc1cn(-c3ccc(Cl)cc3)nn1)CC2`: the “activity change, negative = inhibition” value was -24.7%. In the case of `CCOC(=O)N1CCC(NC(=O)c2cc3c(-c4ccccc4F)nn(C)c3s2)CC1`, the “activity change, negative = inhibition” value is -14.8%. With `CN(C)c1ccc(/C=C2\C=Cc3ccccc32)c(Cl)c1`, the Potency was 6.75 µM (active). For `C=C(CC[C@]12OC(C(=O)O)C(O)(C(=O)O)C(C(=O)O)(O1)C(OC(=O)/C=C/[C@@H](C)C[C@@H](C)CC)C2O)[C@@H](OC(C)=O)[C@H](C)Cc1ccccc1` (some centres not stated), the Potency is 19 µM (active).

For `CCOc1ccc2[nH]c3nc(SCC(=O)NC4CCCC4)nnc3c2c1`, the “activity change, negative = inhibition” value was -10.1%. On to `O=C(CCS(=O)(=O)c1ccc(Br)cc1)N1CCCCCC1`, for which the “activity change, negative = inhibition” value was -25.4%.

On to `Cc1ccccc1NC(=O)C1CCN(C(=O)N2CCOc3ccccc32)CC1`, for which the “activity change, negative = inhibition” value is -3.15%. Regarding `O=C(O)c1cccc(N2C(=O)c3cccc(Oc4ccc(Cl)cc4)c3C2=O)c1`, the “activity change, negative = inhibition” value was -12%.

Turning to `Nc1nc2c(c(=O)[nH]1)C(c1cccc3ccccc13)C1=C(N2)c2ccccc2C1=O` (configuration not stated), the Potency was 7.57 µM (active). On to `CC(=O)Oc1ccc(N2C(=O)c3cccc4c([N+](=O)[O-])ccc(c34)C2=O)cc1`, for which the “activity change, negative = inhibition” value was -22.5%. With `CCOc1cccc(CN2CCC(CCC(=O)NC3CC3)CC2)c1O`, the “activity change, negative = inhibition” value is -6.6%.

Regarding `COc1ccc(CNC(=O)c2sc(=O)n(Cc3cc(Cl)ccc3OC)c2C)cc1`, the “activity change, negative = inhibition” value is -20.1%. As for `Cc1ccc(S(=O)(=O)N2c3ccccc3-c3c(ssc3=S)C2(C)C)cc1`, the Potency was 15.1 µM (active).

For `COc1ccc(S(=O)(=O)c2c(O)c3ccc(C(=O)Nc4cccc(F)c4)cc3[nH]c2=O)cc1`, the Potency is 0.338 µM (active). On the same count and under the same terms, to `CN(C)CCNc1ccc2nnn3c4ccc(O)cc4c(=O)c1c23` belongs 1.69 µM (active).

For the molecule `Cc1c(C(=O)O)c(O)cc2c1C(=O)c1c(O)c([C@H]3O[C@H](CO)[C@@H](O)[C@H](O)[C@H]3O)c(O)c(O)c1C2=O`, the Potency was 16.9 µM (active). Turning to `Cn1cccc1/C=N/N1CCN(Cc2cccc3ccccc23)CC1`, the Potency is 15.1 µM (active). Regarding `Cc1ccc(Nc2c(-c3ccccn3)nc3ccc(C)cn23)cc1`, the Potency was 4.26 µM (active). Take `O=C(CN1C(=O)/C(=C/c2ccco2)SC1=S)Nc1ccc(C(=O)O)c(O)c1`: the Potency is 16.9 µM (active). The same measure, in the same setting: the same measure for `Cn1nc([N+](=O)[O-])nc1Sc1cccc2cccnc12`: 1.9 µM (active); for `COc1ccc(Nc2cc3n(c(=O)n2)CCc2cc(OC)c(OC)cc2-3)c(C)c1`: 15.1 µM (active). For `CCN(CC)c1ccc(/C=N/N2CCN(Cc3ccccc3Cl)CC2)cc1`, the Potency is 7.57 µM (active). Same read-out and setting: the same measure for `O=C(O)c1ccc2nc(-c3ccco3)c(-c3ccco3)nc2c1`: 8.49 µM (active). Take `Cc1oc2c(Cl)c(Cl)c(O)c(CN(C)C)c2c1C(=O)c1ccc(Cl)cc1`: the Potency was 19 µM (active). Still for that read-out and setting: the same measure for `COc1cc(NS(=O)(=O)c2ccc(N/C=C\C(=O)c3ccc(OC)c(OC)c3)cc2)nc(OC)n1`: 9.53 µM (active); for `Oc1ccccc1C=NC1CCCCC1N=Cc1ccccc1O` (configuration not stated): 19 µM (active). In the case of `CCOC(=O)C1=C(N)Oc2c(oc(CO)cc2=O)C1c1ccc(Cl)cc1` (configuration not stated), the “activity change, negative = inhibition” value is -29.1%.

As for `O=C(CSc1nc2ccccc2n1CCc1ccccc1)c1ccc(O)c(O)c1`, the Potency was 13.5 µM (active). Same read-out and setting: the same measure for `O=C(Nc1ccccc1)C1=C(c2ccccc2)S(=O)(=O)CCS1(=O)=O`: 13.5 µM (active); for `O=C(O)C1=NN(c2cc(Cl)c(S(=O)(=O)O)cc2Cl)C(=O)C1`: 8.49 µM (active).

Consider `Cc1ccc(Nc2nc(N)nc(CSc3nnc(C)s3)n2)cc1`, for which the “activity change, negative = inhibition” value was -27.8%.

In the case of `COc1ccc(/C=C2\CCc3ccccc3C2=O)cc1CN1CCOCC1`, the “activity change, negative = inhibition” value is -17.2%. For `COC(=O)C(Sc1ccc(Cl)cc1)C1SC(=S)N(Cc2ccccc2)C1=O` (configuration not stated), the “activity change, negative = inhibition” value was -27.9%.

Values taken from PubChem BioAssay AID720540 (National Center for Advancing Translational Sciences (NCATS), 2013).
